Results taken from PubChem BioAssay (NCATS).
Results filed as inconclusive are left out. Where a call stands in place of a potency, no number is given. The source made the active and inactive calls. Unless noted, calls follow the shape of the dose curve; as a rule, active = well fitted curve in the direction sought with a large enough effect; inconclusive = small, poorly fitted or top-dose-only effect, or another doubt; inactive = no such curve, though single readings can be large; an effect the other way counts as inactive or inconclusive.

Experiments:
[1] = target: alpha-glucosidase (Oryza sativa, rice) (UniProt Q653V4); assay: Counterscreen for Glucocerebrosidase Inhibitors: qHTS Assay for Rice alpha-Glucosidase at pH 5.0 (AID 997)
Summary of the method: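 Rice alpha-glucosidase (4 nM final) with 400 uM 4-methylumbelliferyl-alpha-D-glucopyranoside in citrate buffer pH 5.0, 20 min at room temperature, stopped at pH 10; fluorescence 365/440 nm, compounds 0.7 nM–77 uM, AC50 from Hill fits.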

[2] = qHTS Assay for Lipid Storage Modulators (AID 1519; calls by dose curve); details: Drosophila S3 cells, BODIPY lipid droplet/cell ratio, laser cytometry, cells loaded with oleic acid
Summary of the method: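 Cells seeded at 5,000 per well were treated with compounds over a concentration series and loaded with oleic acid (400 uM, as added). Lipid droplet fluorescence (488 nm excitation, 500-530 nm channel) was read by laser-scanning cytometry and normalized to 20 uM Triacsin C.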

[3] = target: DNA repair nuclease/redox regulator APEX1 (Homo sapiens) (UniProt P27695); assay: qHTS Validation Assay for Inhibitors of the Human Apurinic/apyrimidinic Endonuclease 1 (APE1) (AID 1705;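 also: TAMRA fluorescence gain over two minutes as APE1 cuts a quenched THF abasic duplex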)
DNA repair nuclease/redox regulator APEX1 (Homo sapiens), sequence (P27695 whole entry, looked up): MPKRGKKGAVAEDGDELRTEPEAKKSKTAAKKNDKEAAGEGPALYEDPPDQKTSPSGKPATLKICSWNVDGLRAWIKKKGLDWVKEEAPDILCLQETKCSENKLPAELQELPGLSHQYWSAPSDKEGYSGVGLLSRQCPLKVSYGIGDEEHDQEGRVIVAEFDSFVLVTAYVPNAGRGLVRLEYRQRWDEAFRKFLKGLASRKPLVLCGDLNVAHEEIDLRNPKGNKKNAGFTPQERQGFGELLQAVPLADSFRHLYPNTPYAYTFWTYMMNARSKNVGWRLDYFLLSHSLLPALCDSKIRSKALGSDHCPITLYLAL
Summary of the method: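 qHTS, 1536-well. APE1 + cpd 15 min RT → 50 nM TAMRA/BHQ-2 THF-abasic dsDNA substrate → kinetic fluorescence, 3 reads/60 s; delta(read3−read1) = reaction progress. No-enzyme buffer = negative control.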

[4] = Counterscreen for APE1 Inhibitors: Fluorescent Dye Displacement Validation Assay (AID 1707)
Summary of the method: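 Thiazole Orange displacement from dsDNA: 250 nM ThO with 50 nM TAMRA-labelled abasic-site (tetrahydrofuran) duplex in 50 mM Tris-HCl pH7.5, 50mM NaCl, 2 mM MgCl2, 0.01% Tween-20. Loss of endpoint fluorescence (ex 480 nm, em 540 nm) flags DNA binders.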

[5] = target: Endonuclease 4 (Escherichia coli (strain K12)) (UniProt P0A6C1); assay: Counterscreen for APE1 Inhibitors: qHTS Validation Assay for Inhibitors of Endonuclease IV (AID 1708)
Summary of the method: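 Enzymatic AP-site incision assay using a double-stranded THF substrate labelled with TAMRA and BHQ-2; released fluorescence signals activity. Enzyme 2 nM, substrate 50 nM, 15 min compound preincubation.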

[6] = qHTS for differential inhibitors of proliferation of Plasmodium falciparum line 7G8 (AID 1815);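 also: parasite growth measured after three days of incubation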; also: potency is read from the fitted curve at half-maximal effect
[7] = qHTS for differential inhibitors of proliferation of Plasmodium falciparum line GB4 (AID 1816); details: Potency: Plasmodium falciparum GB4 proliferation inhibition;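 also: parasite growth measured after 72 h incubation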; also: potency is read from the fitted curve at half-maximal effect
[8] = qHTS for differential inhibitors of proliferation of Plasmodium falciparum line 3D7 (AID 1876); also: potency is read from the fitted curve at half-maximal effect
[9] = Cell Viability - LYMP2-010 (AID 981);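 also: cells exposed to compound for 24 hours at 37 °C; nearly all actives have a fitted effect of over 55% in size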
Summary of the method: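 Acute toxicity is scored as a concentration-dependent loss of cellular ATP in human lymphoblastoid cells after 24 hr compound exposure in complete medium. Tetraoctylammonium bromide is the positive control.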

[10] = Cell Viability - LYMP2-014 (AID 983);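 also: cells exposed to compound for 24 h at 37 °C; nearly all actives have a fitted effect of over 50% in size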
Summary of the method: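 Decrease in intracellular ATP after 24 hr treatment at 37 C, measured by luciferase luminescence, indicated cytotoxicity. Concentration-response data were fitted with the standard Hill equation to give AC50.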

[11] = Cell Viability - LYMP2-016 (AID 984);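 also: cells exposed to compound for 24 hours at 37 °C; nearly all actives have a fitted effect of over 55% in size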
Summary of the method: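 Cells were seeded at 2500 per well and rested 5 hr before a 24 hr compound exposure at 37 C. Viability was then gauged as cellular ATP by luciferase luminescence, with AC50 values fitted to the Hill equation.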

[12] = Cell Viability - LYMP2-018 (AID 985); also: nearly all actives have a fitted effect of over 50% in size
Summary of the method: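 Acute cytotoxicity is scored as a concentration-dependent drop in intracellular ATP after 24 hr exposure of the lymphoblastoid line in complete culture medium, measured by luciferase luminescence. Potency is expressed as AC50 from Hill modelling.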

[13] = Cell Viability - LYMP2-020 (AID 986);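 also: cells exposed to compound for 24 h at 37 °C; nearly all actives have a fitted effect of over 55% in size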
Summary of the method: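 Acute cytotoxicity in a human lymphoblastoid line is scored as a concentration-dependent fall in cellular ATP after 24 hr at 37 C in complete medium. The positive control is tetraoctylammonium bromide, and potency is given as Hill-fit AC50.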

[14] = Cell Viability - LYMP2-022 (AID 987); also: nearly all actives have a fitted effect of over 55% in size
Summary of the method: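 Acute toxicity in a human lymphoblastoid line is scored as decreased intracellular ATP after 24 hr compound treatment at 37 C. ATP is measured by CellTiter-Glo luminescence; curves are fitted with the Hill equation to give AC50.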

[15] = Cell Viability - LYMP2-024 (AID 988); also: nearly all actives have a fitted effect of over 60% in size
Summary of the method: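 Acute toxicity is measured as concentration-dependent loss of intracellular ATP in a human lymphoblastoid line treated 24 hours at 37 C. Luciferase luminescence quantifies ATP; AC50 values come from standard Hill-equation modelling.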

[16] = Cell Viability - LYMP2-026 (AID 989);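 also: cells exposed to compound for 24 h at 37 °C; nearly all actives have a fitted effect of over 50% in size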
Summary of the method: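 Concentration-dependent loss of intracellular ATP in human lymphoblastoid cells after 24 hr at 37 C, quantified by luciferase luminescence. AC50 derived from standard Hill equation.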

[17] = Cell Viability - LYMP1-002 - Assay at 24 hr (AID 993)
Summary of the method: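 qHTS, LYMP1-002 lymphoblastoid, 24 h cpd, 37 C, CellTiter-Glo ATP luminescence; AC50 via Hill eq.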

[18] = Cell Viability - LYMP1-002 - Assay at 40 hr (AID 994); also: nearly all actives have a fitted effect of over 60% in size
Summary of the method: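 Viability in the human lymphoblastoid line was measured as intracellular ATP via CellTiter-Glo after 40 hr compound exposure. Tetraoctylammonium bromide served as positive control.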

[19] = target: Alpha-galactosidase A (Homo sapiens) (UniProt P06280); assay: Counterscreen for Glucocerebrosidase Inhibitors: qHTS Assay for Human alpha-Galactosidase at pH 4.5 (AID 992)
Alpha-galactosidase A (Homo sapiens), sequence (P06280 whole entry, looked up): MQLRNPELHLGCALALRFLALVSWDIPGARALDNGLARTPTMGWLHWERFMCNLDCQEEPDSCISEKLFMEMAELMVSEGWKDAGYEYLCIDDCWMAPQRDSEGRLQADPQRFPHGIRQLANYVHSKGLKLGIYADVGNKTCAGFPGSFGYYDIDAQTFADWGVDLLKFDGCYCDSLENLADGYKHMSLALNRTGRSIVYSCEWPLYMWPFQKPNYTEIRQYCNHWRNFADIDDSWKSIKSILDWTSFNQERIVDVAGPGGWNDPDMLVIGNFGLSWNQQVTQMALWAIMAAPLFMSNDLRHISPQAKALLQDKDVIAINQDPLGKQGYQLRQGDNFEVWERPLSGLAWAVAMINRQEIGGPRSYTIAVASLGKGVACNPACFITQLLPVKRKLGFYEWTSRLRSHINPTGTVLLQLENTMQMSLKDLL
Summary of the method: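 Enzyme at 2 nM final was combined with compound (0.7 nM to 77 uM) and 80 uM 4-methylumbelliferyl alpha-D-galactopyranoside in 50 mM citric acid, 0.005% Tween-20, pH 4.5. After 20 min at room temperature, fluorescence was read (Ex 365/Em 440 nm); AC50 came from Hill fits.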

[20] = measured here: cell count channel max response
[21] = measured here: lipid channel max response

CC1=C(CC(=O)O)c2cc(F)ccc2/C1=C\c1ccc(S(C)=O)cc1 (stereo unspecified)
outcome [1]: inactive | activity change, negative = inhibition ([2]; at 25.7 µM (top of the series)): -0.955% (inactive) | max response [2, 20]: -8.73% | max response [2, 21]: -7.15% | Potency [3]: inactive | Potency [4]: inactive | Potency [5]: inactive | Potency [6]: inactive | Potency [7]: inactive | Potency [8]: inactive

CCCCOC(=O)c1ccc(O)cc1
Potency [9]: inactive | outcome [10]: inactive | Potency [11]: inactive | Potency [12]: inactive | Potency [13]: inactive | Potency [14]: inactive | outcome [15]: inactive | Potency [16]: inactive | Potency [17]: inactive | Potency [18]: inactive | activity change, negative = inhibition ([2]; at 25.7 µM (top of the series)): -2.55% (inactive) | max response [2, 20]: -1.21% | max response [2, 21]: -4.1%

CSc1ccc2c(c1)N(CCC1CCCCN1C)c1ccccc1S2 (stereo unspecified)
activity change, negative = inhibition ([2]; at 57.5 µM (top of the series)): -0.301% (inactive) | max response [2, 20]: -6.02% | max response [2, 21]: -4.98% | Potency [3]: inactive | Potency [4]: inactive | Potency [6]: 4.47 µM (active) | Potency [7]: 3.98 µM (active) | Potency [8]: 8.91 µM (active)

Cc1cc(N)c2ccccc2[n+]1CCCCCCCCCC[n+]1c(C)cc(N)c2ccccc21
outcome [19]: inactive | outcome [1]: inactive | activity change, negative = inhibition ([2]; at 57.5 µM (top of the series)): -10.5% (inactive) | max response [2, 20]: -7.09% | max response [2, 21]: -16.4% | Potency [7]: 0.251 µM (active) | Potency [8]: 0.0501 µM (active)

Oc1cccc(O)c1
Potency [9]: inactive | outcome [10]: inactive | Potency [11]: inactive | Potency [12]: inactive | Potency [13]: inactive | Potency [14]: inactive | outcome [15]: inactive | Potency [16]: inactive | Potency [17]: inactive | Potency [18]: inactive | activity change, negative = inhibition ([2]; at 57.5 µM (top of the series)): 4.72% (inactive) | max response [2, 20]: 10.3% | max response [2, 21]: 16.6%

CC[C@H]1CN2CCc3cc(OC)c(OC)cc3[C@@H]2C[C@@H]1C[C@H]1NCCc2cc(OC)c(OC)cc21
Potency [4]: inactive | Potency [5]: inactive

CCCn1cnc2c1c(=O)n(CCCCC(C)=O)c(=O)n2C
outcome [19]: inactive | outcome [1]: inactive | activity change, negative = inhibition ([2]; at 57.5 µM (top of the series)): 0.49% (inactive) | max response [2, 20]: 51.1% | max response [2, 21]: 50.9% | Potency [3]: inactive | Potency [4]: inactive | Potency [5]: inactive

Nc1cc(=O)[nH]c(N)n1
outcome [19]: inactive | outcome [1]: inactive | activity change, negative = inhibition ([2]; at 57.5 µM (top of the series)): 1.9% (inactive) | max response [2, 20]: -3.41% | max response [2, 21]: -1.88% | Potency [3]: inactive | Potency [4]: inactive | Potency [5]: inactive | Potency [6]: inactive | Potency [7]: inactive | Potency [8]: inactive

NC(N)=NCCC[C@H](N)C(=O)O
outcome [19]: inactive | outcome [1]: inactive | activity change, negative = inhibition ([2]; at 57.5 µM (top of the series)): -0.95% (inactive) | max response [2, 20]: -7.59% | max response [2, 21]: -6.54% | Potency [4]: inactive | Potency [5]: inactive | Potency [6]: inactive | Potency [7]: inactive | Potency [8]: inactive

CC1=C(/C=C/C(C)=C/C=C/C(C)=C/C(=O)O)C(C)(C)CCC1
activity change, negative = inhibition ([2]; at 57.5 µM (top of the series)): 0.149% (inactive) | max response [2, 20]: -9.37% | max response [2, 21]: -7.9% | Potency [3]: inactive | Potency [4]: inactive | Potency [5]: inactive | Potency [6]: 14.1 µM (active) | Potency [8]: inactive

CN(C)CCOC(C)(c1ccccc1)c1ccccn1 (stereo unspecified)
activity change, negative = inhibition ([2]; at 57.5 µM (top of the series)): 3.29% (inactive) | max response [2, 20]: -15.9% | max response [2, 21]: -9.47% | Potency [3]: inactive | Potency [4]: inactive | Potency [5]: inactive | Potency [7]: 6.31 µM (active)

NCCNCCNCCN
Potency [9]: inactive | outcome [10]: inactive | Potency [11]: inactive | Potency [12]: inactive | Potency [13]: inactive | Potency [14]: inactive | outcome [15]: inactive | Potency [16]: inactive | Potency [17]: inactive | Potency [18]: inactive

CC(C)C(=O)c1c(C(C)C)nn2ccccc12
outcome [19]: inactive | outcome [1]: inactive | Potency [3]: inactive | Potency [4]: inactive | Potency [5]: inactive | Potency [7]: inactive

CN(C)CC[C@@H](c1ccc(Cl)cc1)c1ccccn1
activity change, negative = inhibition ([2]; at 57.5 µM (top of the series)): -0.0513% (inactive) | max response [2, 20]: 35.1% | max response [2, 21]: 34.2% | Potency [3]: inactive | Potency [4]: inactive | Potency [5]: inactive | Potency [6]: 2.51 µM (active) | Potency [8]: inactive

C[C@]12C[C@H](O)[C@H]3[C@@H](CCC4=CC(=O)CC[C@@]43C)[C@@H]1CC[C@@H]2C(=O)CO
Potency [9]: inactive | outcome [10]: inactive | Potency [11]: inactive | Potency [13]: inactive | Potency [14]: inactive | outcome [15]: inactive | Potency [16]: inactive | outcome [19]: inactive | Potency [17]: inactive | Potency [18]: inactive | outcome [1]: inactive

CCCCCCCCCCCCOS(=O)(=O)O
Potency [9]: inactive | outcome [10]: inactive | Potency [11]: inactive | Potency [12]: inactive | Potency [13]: inactive | Potency [14]: inactive | outcome [15]: inactive | Potency [16]: inactive | Potency [17]: inactive | Potency [18]: inactive

NC(=O)N/N=C/c1ccc([N+](=O)[O-])o1
Potency [13]: inactive | Potency [16]: inactive | Potency [17]: inactive | activity change, negative = inhibition ([2]; at 57.5 µM (top of the series)): -28.3% (inactive) | max response [2, 20]: -6.33% | max response [2, 21]: -28%

CC12CCC(CC1)C(C)(C)O2
Potency [9]: inactive | outcome [10]: inactive | Potency [11]: inactive | Potency [12]: inactive | Potency [13]: inactive | Potency [14]: inactive | outcome [15]: inactive | Potency [16]: inactive | Potency [17]: inactive | Potency [18]: inactive | activity change, negative = inhibition ([2]; at 57.5 µM (top of the series)): 2.95% (inactive) | max response [2, 20]: -6.11% | max response [2, 21]: -2.37%

NCCNCCNCCNCCN
Potency [9]: inactive | outcome [10]: inactive | Potency [11]: inactive | Potency [12]: inactive | Potency [13]: inactive | Potency [14]: inactive | outcome [15]: inactive | Potency [16]: inactive | Potency [17]: inactive | Potency [18]: inactive
